Hit rate of the full screen: of about 2,100 compounds, about 760 (36%) were called active. A selection follows. Values without a mark were called inactive.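 Rule for the calls: active = thallium-flux fluorescence traces judged by eye to show enhanced or reduced glutamate response, manual score 1 or -1, so both directions (some results past the limit were not filed as active); inactive = the rest, including fluorescent or raised-baseline compounds.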
Test: non-GIRK thallium flux modulation in mGlu8 cells, confirmation, counter-screen for GIRK activator project, cell-based, HEK-293 rmGlu8, no GIRK (AID 623868);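 note: extra codes mark interference with 3 for fluorescent and 4 for baseline rise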
Details: thallium flux fluorescence, at 10 µM, actives lie on both sides, codes: 1 enhancer, -1 blocker, 0 none, thallium stimulus containing EC20 glutamate

| Compound | manual score |
| --- | --- |
| Cc1cccc(N2C(N)=NC(N)=NC23CCCCC3)c1 | 0 |
| CCN1C(=O)/C(=C/c2ccc(C)s2)NC1=S | 0.5 |
| CN(C(=S)NC(=O)CCCOc1ccc(Cl)cc1Cl)c1ccccc1 | 1 (active) |
| Cc1ccnc(NC(=S)NC(=O)c2cccs2)c1 | 1 (active) |
| CC(C)CNC(=S)NNC(=O)c1csc2c1CCC(C)C2 (centres undefined) | 0 |
| CCSc1nc(-c2ccccc2)c(C#N)c(=O)[nH]1 | -1 (active) |
| CC1CCCN(Cc2cccc(Oc3ccccc3)c2)C1 (centres undefined) | 0 |
| Cc1ccc(-n2nc(-c3cccs3)cc2C(=O)NCC2CCCO2)c(C)c1 (centres undefined) | -0.5 |
| CC(C)=CCC(C)(C)CNC(=O)NC1CCCCC1 | 0 |
| CCNS(=O)(=O)c1cc(S(C)(=O)=O)ccc1Cl | 0 |
| COC(=O)COc1ccc(S(=O)(=O)Nc2ccccc2C(=O)OC)cc1 | -0.5 |
| O=S(=O)(c1ccccc1)N1CCN(C(=S)Nc2ccc(F)cc2)CC1 | 0 |
| O=C(N/N=C/c1ccc(Sc2ccccn2)o1)c1cc2ccccc2cc1O | 1 (active) |
| CCn1cc(C(=O)N2CC=C(c3ccccc3)CC2)c(=O)c2ccc(C)nc21 | -0.5 |
| CCNc1nnc(-c2ccc(C)cc2)o1 | 0 |
| COc1cc(C)nc(N(Cc2ccccc2)S(=O)(=O)c2ccccc2)n1 | 0 |
| CCCn1c(SCc2nc3sc(C)c(C)c3c(=O)[nH]2)nc2ccccc2c1=O | 1 (active) |
| CCOC(=O)c1c(C)[nH]c(C(=O)COC(=O)CNC(=O)c2ccc(Cl)cc2)c1C | 0 |
| Cc1ccccc1-n1c(SCc2ccccn2)nc2n[nH]c(C)c2c1=N | 0 |
| COc1cc(CNc2ccc(N3CCCC3)cc2)ccc1OCc1ccccc1 | 0 |
| O=c1c2ccccc2[nH]c(=S)n1CCN1CCN(Cc2ccccc2)CC1 | 1 (active) |
| CCCC(=O)n1nc(-c2ccccc2)nc1N | 0 |

| Compound | manual score |
| --- | --- |
| CCOC(=O)c1nn(-c2ccc(F)cc2)c(C)c1C(C)=O | 0 |
| O=C(CCCc1nc(-c2ccc(Cl)cc2)no1)N1CCOCC1 | 0 |
| O=C(CSc1nnc2ccccn12)Nc1nsc(-c2ccccc2)n1 | 0 |
| COC(=O)C(CC(C)C)NC(=O)c1ccc([N+](=O)[O-])c(C)c1 (centres undefined) | 0 |
| O=C(/C=C/c1ccc(Cl)cc1)NC(=S)NN1CCCCC1c1cccnc1 (centres undefined) | 0 |
| CSc1nc(N2CCOCC2)c2c(c1C#N)CC(C)(C)OC2 | 0 |
| O=C(COc1ccc(Cl)cc1Cl)Nc1ccccn1 | 0 |
| O=C(Nc1nnc(-c2cccs2)o1)c1cccc(Oc2ccccc2)c1 | 1 (active) |
| CCCC(=O)Nc1ccc(NC(=O)C2CC2)cn1 | 0 |
| COc1cccc(NC(=O)NC2(C(F)(F)F)Oc3ccccc3O2)c1 | 0 |
| CCN(CC)CCN1C(=O)c2oc3ccccc3c(=O)c2C1c1ccccc1 (centres undefined) | 0.5 |
| CC1CN(C2CC(C)(C)NC(C)(C)C2)CCC1=O (centres undefined) | 0 |
| Cc1ccc(-c2n[nH]c(=S)n2/N=C/c2cccs2)cc1 | 1 (active) |
| CCCCN(CCCC)C(=S)NC(=O)c1ccccc1Cl | 1 (active) |
| CC(C)Oc1ccc(C2CC(=O)N(c3ccccc3)C2=O)cc1 (centres undefined) | 0 |
| COc1cc(NC(=O)CSCc2cnn(-c3ccccc3)c2-n2cccc2)cc(OC)c1 | 0 |
| CC(C)C(=O)Nc1nnn(C)n1 | 0 |
| O=C(Oc1c(Cl)cc(Cl)c2cccnc12)c1cccc([N+](=O)[O-])c1 | 1 (active) |
| O=C1CC(c2ccco2)Sc2nc3ccccc3n21 (centres undefined) | 0 |
| CN(CC(=O)Nn1cnnc1)S(=O)(=O)c1ccc(Br)cc1 | 0 |
| COc1ccc(Cn2nnnc2C(c2ccccc2Cl)N2CCN(C3CCCC3)CC2)cc1 (centres undefined) | 0 |
| COc1ccc2occ(C(=O)c3ccc(N=C(C)N(C)C)cc3)c2c1 | 0 |

| Compound | manual score |
| --- | --- |
| Clc1ccccc1-c1nnc2sc(-c3ccc4c(c3)OCO4)nn12 | 0 |
| CC(C)COc1ccc(Cc2cnc(N)nc2N)cc1 | 0 |
| COc1ccc(C2=Nn3c(nnc3C3CCCCC3)SC2)cc1OC | -1 (active) |
| COC(=O)c1ccc2c(=O)n(C3CCCCC3)c(SCC#N)nc2c1 | 0 |
| Cn1c2ccccc2c2cc(C(=O)NNS(=O)(=O)c3ccc(F)cc3)sc21 | 0.5 |
| Cc1ccc(/C=N/NC(=S)N2CCOCC2)cc1 | 1 (active) |
| C=C(C)CNC(=S)N/N=C(\C)c1ccc(Cl)s1 | 1 (active) |
| COc1ccc(C(=S)Nc2ccc(N(C)C)cc2)cc1 | 0 |
| Cc1cccc(NC(=S)NNC(=O)c2csc3c2CCCC3)c1 | 1 (active) |
| CCCC1=C(C(=O)OCC)C(c2ccc(F)cc2)n2ncnc2N1 (centres undefined) | -0.5 |
| Cc1ccc(-c2nc3ccccc3o2)cc1NC(=S)NC(=O)c1cc2ccccc2o1 | 0 |
| CN(c1ccccc1C(=O)Nc1ccccc1C(=O)NCc1ccco1)S(C)(=O)=O | 0 |
| Cc1nnc2n(C3CCCCC3)c(=O)c3c4c(sc3n12)COC(C)(C)C4 | -1 (active) |
| SC(COCc1ccccc1)CN1CCN(Cc2ccc3c(c2)OCO3)CC1 (centres undefined) | 0 |
| Cc1ccc2oc(-c3cccc(NC(=S)NC(=O)c4cccs4)c3)nc2c1 | 1 (active) |
| Cc1ccc(C)c(NC(=S)c2nc3ccccc3s2)c1 | 1 (active) |
| COc1cc(OC)cc(C(=O)Nc2nc(-c3ccccc3)c(-c3ccccc3)o2)c1 | 1 (active) |
| Cc1cccc(C(=O)NC(=S)NNC(=O)c2ccc(Cl)cc2)c1 | 1 (active) |
| CSc1cccc(NC(=O)CN(c2ccccc2)S(=O)(=O)N(C)C)c1 | 0 |
| CC1CC(C)CN(C(=S)Nc2ccc(SC(F)F)cc2)C1 (centres undefined) | 0 |
| O=C(CNC1CCCCCC1)Nc1ccc(N2CCCC2)cc1 | 0 |
| CN(C(=O)CSC1=Nc2ccccc2C2=NC(c3ccccc3)C(=O)N12)C1CCCCC1 (centres undefined) | -1 (active) |

| Compound | manual score |
| --- | --- |
| N/C(=N/O)c1nc(N2CCCC2)nc(N(c2ccccc2)c2ccccc2)n1 | 0 |
| O=C(/C=C/c1ccccc1)NC(NC(=S)Nc1cc(Cl)ccc1Cl)C(Cl)(Cl)Cl (centres undefined) | 0 |
| COCCCNc1c2c3c(cccc3[nH]c1=O)C(=O)c1ccccc1-2 | 3 |
| Cc1ccc(NC(=O)Cn2cccc2)cc1Cl | 0 |
| CCOP(=O)(c1ccccc1)c1nc(-c2ccccc2C)oc1N1CCCCC1 (centres undefined) | 0 |
| CCOC(=O)C1=C(C)N=C2SCCC(=O)N2C1c1sccc1C (centres undefined) | -1 (active) |
| O/N=C/c1cc(Cl)ccc1OCc1cccc2ccccc12 | 0 |
| CC(Oc1ccc(Cl)cc1)C(=O)NNC(=S)NC(=O)c1ccco1 (centres undefined) | 1 (active) |
| O=[n+]1cc(-c2ccccc2)n([O-])c2c1CCC2 | 0 |
| Cc1onc(-c2ccccc2)c1C(=O)NC(=S)Nc1sc2c(c1C#N)CCCC2 | 1 (active) |
| Cc1cc(/C=c2/sc3nc4ccccc4n3c2=O)c(C)n1-c1ccccn1 | 0 |
| CCOC(=O)C1=C(NC(=S)NC(=O)c2ccccc2)c2ccccc2CC1(C)C | 0 |
| CC12CCC(C(=O)N(CSC(=S)N/N=C\c3ccccc3O)C1=O)C2(C)C (centres undefined) | 1 (active) |
| CCOc1cc(-c2noc(-c3cccnc3)n2)ccc1OC | 0 |
| COC(=O)CSc1nnc(SCc2ccc(OC)cc2)s1 | -0.5 |
| CC(C)(C)c1csc(NC(=O)c2ccc3nccnc3c2)n1 | 0 |
| Cc1ccc(CSc2ncnc3c2cnn3-c2ccc(C)cc2)cc1 | 1 (active) |
| CCOC(=O)C(CC)Sc1nnc2cc(C)c3ccccc3n12 (centres undefined) | -1 (active) |
| Nc1nc2n(n1)C(c1cccs1)CC(c1ccc(F)cc1)N2 (centres undefined) | 0 |
| CCOc1ccc(-c2nc(-c3ccc(OC)cc3)no2)cc1OCC | 0 |
| Cc1ccc(CN2C3=NCCCN3c3ccccc32)cc1 | 0 |
| COc1ccc(CNC(=O)C(C#N)c2nc3ccccc3nc2N2CCCC2)cc1 (centres undefined) | 3 |

| Compound | manual score |
| --- | --- |
| Cc1ccc2c(Cl)cc(Cl)c(OCC(=O)NCc3ccco3)c2n1 | 1 (active) |
| O=C(Nc1nnc(-c2ccc3c(c2)CCCC3)o1)C1COc2ccccc2O1 (centres undefined) | 1 (active) |
| CCCCCn1nc(-c2ccccc2)c2nc3ccccc3nc21 | 3 |
| CC1=NN(c2ccccc2)C(=O)C1C(=O)c1ccc(Cl)cc1 (centres undefined) | 1 (active) |
| CCN(CC)S(=O)(=O)c1cccc(S(=O)(=O)c2cccc(S(=O)(=O)N(CC)CC)c2)c1 | 0 |
| CCOC(=O)c1c(NC(=S)NC)sc2c1CC(C)(C)SC2 | 1 (active) |
| C/C(CC(=O)NCC(C)C)=N\NC(=O)COc1cc(C)c(Br)cc1Br | 0 |
| CC1CCN(c2ccc(/C=N/n3nnnc3N)cc2[N+](=O)[O-])CC1 | 0 |
| CC1CCN(C(=S)NC(=O)c2ccccc2)CC1 | 0.5 |
| Cc1ccc(-c2csc3nc[nH]c(=S)c23)cc1C | 1 (active) |
| Fc1cccc2sc(Nc3nc4ccccc4s3)nc12 | 0 |
| CC1CC2=C(CC1/C=N/NC(N)=S)C(C)(C)CCC2 (centres undefined) | 0 |
| O=C(CNC(=S)NC(=O)c1cccs1)c1ccccc1 | 1 (active) |
| CSc1ccccc1NC(=O)Nc1ccc(Cl)cc1 | 0 |
| S=C1Nc2cc(Cl)ccc2Sc2ccccc21 | 1 (active) |
| CC1(C)CC(=O)C2=C(C1)OC(/N=C/N1CCOCC1)=C(C#N)C2c1ccccc1 (centres undefined) | -1 (active) |
| CCc1ccc(NC(=S)NNC(=O)c2ccccc2OC(F)F)cc1 | 1 (active) |
| O=C(NC(=S)N1CCN(Cc2ccc3c(c2)OCO3)CC1)c1ccc(Cl)cc1 | 1 (active) |
| CCN(C(=O)COc1cc(=O)n(CC)c2ccccc12)c1cc(Cl)ccc1OC | 0 |
| CCn1c(-c2cc(-c3cccc(OC)c3)nc3ccccc23)n[nH]c1=S | 0.5 |
| S=C(Nc1ccc(Cl)cc1Cl)Nc1ccccc1Oc1ccccc1 | 1 (active) |
